Source: PubChem BioAssay (NCATS)
Records with an inconclusive call do not appear. Activity calls are given as the source filed them. Unless noted, calls come from the whole dose curve; as a rule, active = well fitted curve in the direction sought with a large enough effect; inconclusive = small, poorly fitted or top-dose-only effect, or another doubt; inactive = no such curve, though single readings can be large; an effect the other way counts as inactive or inconclusive.

Assays:
[1] = Cell Viability - BJ (AID 421; calls by dose curve;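 note: potency is the fitted concentration of half-maximal effect; cells exposed to compound for 40 hours at 37 °C before readout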); details: BJ fibroblast viability, qHTS
Summary of the method: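 Quantitative HTS: ATP depletion in BJ cells after 40 hr compound exposure in complete culture medium, detected with CellTiter-Glo; AC50 from standard Hill fits.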

[2] = Cell Viability - Hek293 (AID 427;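 active = compounds whose dose-response curve shows a full or clear partial loss of cell viability, called from curve shape rather than a numeric limit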;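 note: potency is the fitted concentration of half-maximal effect; cells exposed to compound for 40 hours at 37 °C before reading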); details: qHTS
Summary of the method: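 AC50 values derive from Hill-modelled concentration-response of ATP-based luminescence, normalized between DMSO-only and 100 uM tamoxifen controls. Cells were exposed in complete culture medium for 40 hr at 37 °C before detection.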

[3] = Cell Viability - HepG2 (AID 433; calls by dose curve;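 note: potency is the fitted concentration of half-maximal effect; potency for ATP loss meaning cytotoxicity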); details: qHTS
Summary of the method: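 Cytotoxicity is scored as loss of intracellular ATP in HepG2 cells exposed to compounds for 40 h. Concentration-response curves, normalized to DMSO and 100 uM tamoxifen, give AC50 values.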

[4] = Cell Viability - MRC5 (AID 434; calls by dose curve;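 note: potency is the fitted concentration of half-maximal effect; potency reflects cytotoxicity seen as loss of intracellular ATP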); details: MRC5 lung fibroblast viability, qHTS
Summary of the method: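 MRC5 normal human lung fibroblasts, 1500 cells/well, exposed to compound for 40 hr at 37 C. Cellular ATP was read by CellTiter-Glo luminescence; data normalized to DMSO and 100 uM tamoxifen, with AC50 from Hill fits.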

[5] = Cell Viability - SK-N-SH (AID 435; calls by dose curve;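 note: potency is the fitted concentration of half-maximal effect; compound exposure lasted 40 h at 37 °C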); details: SK-N-SH neuroblastoma cell viability qHTS
Summary of the method: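 Cells seeded at 1500 per well and incubated 5 hr at 37 °C. Compound added, then 40 hr at 37 °C. CellTiter-Glo added, 20 min at room temperature, luminescence read.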

[6] = target: Mitogen-activated protein kinase 10 (Mus musculus) (UniProt Q61831); assay: JNK3 AlphaScreen Assay (AID 530; active = well fitted curve in either direction with a large enough effect, not every such curve was filed as active;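 note: kinase came from lysate of stimulated human HepG2 cells; signal reports phosphorylation of biotinylated GST-cJun 1-79 at Ser73 with 10 µM ATP; % is set by controls: 0 for no effect and ±100 for the full control effect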); details: JNK3 lysate, c-Jun phosphorylation; series mostly up to 57.1 µM
Summary of the method: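 qHTS format: compounds tested as titrations against IL-1beta/TNF-alpha-activated HepG2 lysate JNK3 with biotin-GST-cJun substrate and 10 uM ATP at room temperature. Loss of anti-phospho-cJun AlphaScreen signal indicates inhibition.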

[7] = Cell Viability - N2a (AID 540); details: N2a mouse neuroblastoma cell viability; activity change, negative = cytotoxicity: at 92.2 µM (top of the series);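 note: plate controls were DMSO alone for no effect and tamoxifen control for full effect; nearly all actives have a fitted effect of over 45% in size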
Summary of the method: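 Mouse neuroblastoma N2a cells (1500/well) were preincubated 5 hr at 37 °C, then exposed to compounds for 40 hr at 37 °C in complete medium. Viability was read as intracellular ATP by CellTiter-Glo luminescence; AC50 from Hill fits.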

[8] = Cell Viability - NIH 3T3 (AID 541); details: NIH 3T3 cell viability, qHTS; activity change, negative = cytotoxicity: at 92.2 µM (top of the series);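 note: plate controls were DMSO alone for no effect and tamoxifen positive control for full effect; nearly all actives have a fitted effect of over 25% in size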
Summary of the method: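 NIH 3T3 mouse embryo fibroblasts (1000 cells/well) were plated in complete medium and treated with compound for 40 hr at 37 °C. Viability was read as intracellular ATP by CellTiter-Glo luminescence; AC50 values came from Hill-equation fits of concentration-response data.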

[9] = Cell Viability - HUV-EC-C (AID 542); details: HUV-EC-C endothelial cell viability, qHTS; series mostly up to 92.2 µM; note: % is set by controls: 0 for no effect and ±100 for the full control effect; nearly all actives have a fitted effect of over 35% in size
Summary of the method: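 HUV-EC-C normal human vascular endothelial cells, 1000 cells/well, pre-incubated 5 hr at 37 °C, then exposed to compounds for 40 hr at 37 °C in complete medium. Viability measured as intracellular ATP by CellTiter-Glo luminescence; AC50 from Hill fits.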

[10] = Cell Viability - H-4-II-E (AID 543); details: H-4-II-E rat hepatoma viability; series mostly up to 92.2 µM; note: % is set by controls: 0 for no effect and ±100 for the full control effect; nearly all actives have a fitted effect of over 35% in size
Summary of the method: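 Rat hepatoma H-4-II-E cells (1500/well) were plated, incubated 5 hr at 37 °C, then exposed to compounds for 40 hr at 37 °C. Cellular ATP was read by CellTiter-Glo luminescence; AC50 came from Hill-equation fits of concentration-response data.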

[11] = Cell Viability - SH-SY5Y (AID 544); details: SH-SY5Y neuroblastoma cell viability; viability change, negative = cytotoxic: at 92.2 µM (top of the series); note: nearly all actives have a fitted effect of over 55% in size
Summary of the method: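 Human neuroblastoma SH-SY5Y cells (1500/well) in complete medium were exposed to compounds for 40 hr at 37 °C; intracellular ATP was then quantified by CellTiter-Glo luminescence after 20 min at room temperature. AC50 came from Hill-equation concentration-response fits.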

[12] = Cell Viability - Renal Proximal Tubule (AID 545); details: renal proximal tubule cells viability, primary cells of rat origin; series mostly up to 91.7 µM; note: nearly all actives have a fitted effect of over 40% in size
Summary of the method: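 Cytotoxicity is scored as a concentration-dependent drop in cellular ATP in primary rat renal proximal tubule cells exposed for 40 hr. AC50 derives from Hill modelling.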

[13] = Cell Viability - Mesenchymal (AID 546); details: mesenchymal cells viability, qHTS; series mostly up to 91.7 µM;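 note: cells exposed to compound for 40 hours before reading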
Summary of the method: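 Human kidney mesenchymal cells from normal renal glomeruli, 1000 cells/well, rested 5 hr at 37 °C, then treated 40 hr at 37 °C in complete medium. Cellular ATP read by CellTiter-Glo luminescence; AC50 from Hill-equation fits.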

[14] = Cellular Toxicity (caspase-3) HepG2 (AID 654); details: HepG2 caspase-3 activation, luminescence; series mostly up to 92.2 µM;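 note: cells exposed to compound for 16 hours before reading; 0% = DMSO alone and 100% = caspase signal from 100 µM tamoxifen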
Summary of the method: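 HepG2 cells (1500/well) in complete medium were treated with compounds for 16 hr at 37 °C. Caspase-3/7 activity was then read as luminescence from peptide-aminoluciferin cleavage. AC50 came from Hill fits, normalized to DMSO and 100 uM tamoxifen.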

[15] = Cellular Toxicity (caspase-3) Jurkat (AID 655); details: Jurkat caspase-3 activation, luminescence; caspase-3 activation: at 92.2 µM (top of the series), DMSO = 0%, tamoxifen = 100%;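 note: cells exposed to compound for 16 h at 37 °C before reading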
Summary of the method: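 Caspase 3/7 activation is scored as increased luminescence in Jurkat cells cultured with compound for 16 hours in complete medium. AC50 values come from Hill fits of qHTS concentration-response data normalized to DMSO and 100 uM tamoxifen controls.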

[16] = Cellular Toxicity (caspase-3) HUV-EC-C (AID 656); details: HUV-EC-C cells, caspase-3 activation (apoptosis), vehicle = 0, 100 µM tamoxifen = 100%; series mostly up to 92.2 µM;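 note: cells exposed to compound for 16 h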
Summary of the method: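 Read-out: luminescence proportional to caspase 3/7 activity, measured 20 min after adding Caspase-Glo 3/7 reagent. Cells (HUV-EC-C) had received compound for 16 hr at 37°C. Increases relative to DMSO and 100 uM tamoxifen gave concentration-response AC50 values.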

[17] = Cellular Toxicity (caspase-3) SHSY5Y (AID 657); details: SH-SY5Y caspase-3 activation, DMSO zero, 10 µM staurosporine = 100%; series mostly up to 91.7 µM;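 note: cells exposed to compound for 16 hours at 37 °C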
Summary of the method: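 Cells plated and incubated 5 h at 37 °C, dosed over a concentration range, incubated 16 h, then given Caspase-Glo 3/7 reagent for 1 h at room temperature before luminescence reading. Staurosporine (10 uM) defined full stimulation.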

[18] = Cellular Toxicity (caspase-3) BJ (AID 658); details: BJ fibroblasts, luminescence, normalized: DMSO 0%, staurosporine 100%; series mostly up to 91.7 µM
Summary of the method: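 BJ human foreskin fibroblasts, 1000 cells/well, treated 16 hours at 37 °C in complete medium; caspase 3/7 activity by Caspase-Glo luminescence after 1 hr at room temperature. Normalized to DMSO and 10 uM staurosporine; AC50 from Hill fits.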

[19] = Cellular Toxicity (caspase-3) MRC-5 (AID 659); details: MRC-5 cells, luminescence, normalized: DMSO 0%, 10 µM staurosporine 100%; series mostly up to 91.7 µM;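 note: cells exposed to compound for 16 h at 37 °C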
Summary of the method: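 MRC-5 human normal lung fibroblasts, 1500 cells/well, treated 16 h at 37 °C in complete medium. Caspase 3/7 measured by Caspase-Glo luminescence after 1 h at room temperature. Normalized to DMSO and 10 uM staurosporine; AC50 from Hill fit.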

Cc1ccc(S(=O)(=O)NC2CCCCC2)cc1
inactive: Potency [1] > 92 µM | Potency [2] > 92 µM | Potency [3] > 92 µM | Potency [4] > 92 µM | Potency [5] > 92 µM | outcome [6] | activity change, negative = cytotoxicity [7] -19.2% | Potency [8] | Potency [9] | Potency [10] | Potency [11] | Potency [12] | Potency [13] | Potency [14] | caspase-3 activation [15] 0.692% | outcome [16] | outcome [17] | outcome [18] | outcome [19]

CCCC(C)CO (stereo unspecified)
inactive: Potency [1] > 92 µM | Potency [2] > 92 µM | Potency [4] > 92 µM | outcome [6] | Potency [8] | Potency [9] | Potency [10] | Potency [11] | Potency [13] | Potency [14] | caspase-3 activation [15] 0.921% | outcome [16] | outcome [17] | outcome [18] | outcome [19]

Nc1nc(-c2ccccc2)cs1
inactive: Potency [1] > 92 µM | Potency [2] > 92 µM | Potency [3] > 92 µM | Potency [4] > 92 µM | Potency [5] > 92 µM | outcome [6] | activity change, negative = cytotoxicity [7] -4.72% | Potency [8] | Potency [9] | Potency [10] | Potency [12] | Potency [13] | Potency [14] | caspase-3 activation [15] -3.96% | outcome [16] | outcome [17] | outcome [18] | outcome [19]

CCCCCCCN
inactive: Potency [1] > 92 µM | Potency [2] > 92 µM | Potency [3] > 92 µM | Potency [4] > 92 µM | Potency [5] > 92 µM | outcome [6] | activity change, negative = cytotoxicity [7] -10.2% | Potency [8] | Potency [9] | Potency [10] | Potency [11] | Potency [13] | Potency [14] | caspase-3 activation [15] -1.01% | outcome [16] | outcome [17] | outcome [18] | outcome [19]

CCCCCCCCC
inactive: Potency [1] > 92 µM | Potency [2] > 92 µM | Potency [3] > 92 µM | Potency [4] > 92 µM | Potency [5] > 92 µM | outcome [6] | activity change, negative = cytotoxicity [7] -3.11% | Potency [8] | Potency [9] | Potency [10] | Potency [11] | Potency [12] | Potency [13] | Potency [14] | caspase-3 activation [15] 0.991% | outcome [16] | outcome [17] | outcome [18] | outcome [19]

O=C(O)c1ccc(C(=O)O)cc1
inactive: Potency [1] > 92 µM | Potency [2] > 92 µM | Potency [3] > 92 µM | Potency [4] > 92 µM | outcome [6] | Potency [8] | Potency [9] | Potency [10] | Potency [11] | Potency [12] | Potency [14] | caspase-3 activation [15] 1.28% | outcome [16] | outcome [17] | outcome [18] | outcome [19]

CCNS(=O)(=O)c1ccc(C)cc1
inactive: Potency [1] > 92 µM | Potency [2] > 92 µM | Potency [3] > 92 µM | outcome [6] | activity change, negative = cytotoxicity [7] -13.9% | Potency [8] | Potency [9] | Potency [10] | Potency [11] | Potency [12] | Potency [13] | Potency [14] | caspase-3 activation [15] 2.46% | outcome [16] | outcome [17] | outcome [18] | outcome [19]

Cc1ccc(C)c(O)c1
inactive: Potency [1] > 92 µM | Potency [2] > 92 µM | Potency [3] > 92 µM | outcome [6] | activity change, negative = cytotoxicity [7] 3.3% | Potency [8] | Potency [9] | Potency [10] | Potency [11] | Potency [12] | Potency [13] | Potency [14] | caspase-3 activation [15] 0.228% | outcome [16] | outcome [17] | outcome [19]

COC(=O)CS
inactive: Potency [1] > 92 µM | Potency [2] > 92 µM | Potency [3] > 92 µM | Potency [5] > 92 µM | outcome [6] | activity change, negative = cytotoxicity [7] -8.95% | Potency [8] | Potency [9] | Potency [10] | Potency [11] | Potency [12] | Potency [13] | caspase-3 activation [15] -2.15% | outcome [16] | outcome [17] | outcome [18] | outcome [19]

CCOC(C)(C)C
inactive: Potency [1] > 92 µM | Potency [2] > 92 µM | Potency [4] > 92 µM | Potency [5] > 92 µM | outcome [6] | activity change, negative = cytotoxicity [7] -6.59% | Potency [8] | Potency [9] | Potency [10] | Potency [11] | Potency [12] | Potency [13] | Potency [14] | caspase-3 activation [15] -1.17% | outcome [16] | outcome [18] | outcome [19]

O=CNc1ccccc1
inactive: Potency [1] > 92 µM | Potency [2] > 92 µM | Potency [4] > 92 µM | outcome [6] | activity change, negative = cytotoxicity [7] 5.69% | Potency [8] | Potency [9] | Potency [10] | Potency [11] | Potency [13] | Potency [14] | caspase-3 activation [15] 0.613% | outcome [16] | outcome [18] | outcome [19]

OCCO
inactive: Potency [1] > 92 µM | Potency [2] > 92 µM | Potency [3] > 92 µM | Potency [4] > 92 µM | Potency [5] > 92 µM | outcome [6] | activity change, negative = cytotoxicity [7] -12.9% | Potency [8] | Potency [9] | Potency [10] | Potency [11] | Potency [12] | Potency [13] | Potency [14] | caspase-3 activation [15] 1.1% | outcome [16] | outcome [17] | outcome [18] | outcome [19]

CC(=O)OC(C)=O
inactive: Potency [1] > 92 µM | Potency [2] > 92 µM | Potency [3] > 92 µM | Potency [4] > 92 µM | Potency [5] > 92 µM | outcome [6] | Potency [8] | Potency [10] | Potency [11] | Potency [12] | Potency [13] | caspase-3 activation [15] -0.999% | outcome [16] | outcome [17] | outcome [19]
